Out of some 52,000 sequences screened, about 210 (0.4%) were called active. Shown is part of a subset that was picked to be rich in actives. A number with no mark means an inactive call.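 Rule for the calls: active = gene whose silencing raises cell survival under the drug, median off-target-corrected z-score across its silencing RNAs 2 or more; inactive = the rest.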
test: Resistance to Poly (ADP-Ribose) Polymerase inhibitor: Gene Identification via Genome-wide siRNA Screen; conditions: mouse BRCA2 R2336H ES cells, olaparib, CellTiter-Glo viability; hits give high values
Summary of the method: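 Genome-wide siRNA screen (3 siRNAs/gene, 20 nM) in mouse ES cells carrying hypomorphic BRCA2 R2336H; olaparib 500 nM added 48 h post-transfection, CellTiter-Glo viability 72 h later. Normalized to plate-median negative control; MAD z-scores, gene median, seed-adjusted.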

Sequence | z-score
GCAUUCAGAAUGAGCUGACTT against Nfasc | -0.0641
GGAAUGUGUUAUGGUGAUUTT against Mgl2 | -0.346
GGCUAGAGACUUGGUUUUUTT against E430025L02Rik | 1.23
GCGGCAUAUGCCUACUCUUTT against Slc6a12 | -1.46 (active)
GCAGUAUAUCCUACAUUGGTT against Olfr510 | 1.69 (active)
GGCAUCUGUUAUUGAAGUGTT against Vit | 0.771
GGAGACAGAAUGCACAUUUTT against Tff3 | -1.75
GCAGGUUAAGUAGCUGACATT against Dnclic2 | -1.28
CCCACAAGGUUAAGAUAUATT against Col14a1 | 0.22
CGUGCAUGCAAAUUAUGUATT against 4933417O08Rik | -0.372
GGAUGUCACAACAGUUAUGTT against Otog | 1.4
GCAAUGCGACGUGCUCUAUTT against LOC330863 | -0.895
GAAGAUCCACUUCAUCGCCTT against Psmb10 | -1.82
CGAUGUUUUCAUGAACGACTT against 0610012D17Rik | 0.421
GGUUUGAAAUCAGCAUGAUTT against A530065I17Rik | -0.647
GGAGAAGGAGGUGAUAAUGTT against Sart1 | 0.088
GGCAGUAGUGUUAACGGUGTT against Chrnb2 | 2.38 (active)
CCAGAACUUCCCAUUAAAATT against Alg8 | -0.0137
CCAUUCGGACCAAAGUGUATT against 4930563C04Rik | -1.48
CCUACAUUCACCAAAAGGUTT against Usp9y | 0.561
GCUGAAAAUACAAUCUCUGTT against Capn3 | 2.18
GUCACUUGGCUUCCAUUGATT against Olfr510 | 1.19 (active)
GGGUAUCUUCUGGAAAACATT against Angptl4 | 0.203

Sequence | z-score
GCUUGACCCUACACUACAGTT against Olfr1121 | 1.25
CCGUCUAUACAUCUUUCCATT against D630005B22Rik | -1.51
GCCUUAAGUGGAUUUAGGATT against Hist1h2ae | 1.22
GCUUACAUCCAAGCCGUCUTT against 4931440B09Rik | 1.71
GGAGUGUUUGAGAAAUACCTT against BC027342 | -0.283
GCAAGUUAUCCAGCACUCATT against Ylpm1 | -1.57
GGCUCCACCAAAGCCUGUUTT against 2310066N05Rik | -2.31
UGAAGUCUAAUCAGAGCACTT against Olfr50 | -2.01
GCCACCCACCUAAAAUCAATT against BC025872 | 0.573
GGUCAAUUCCCAUACCCUGTT against Trfr2 | 0.815
CCUUCUGGUGCUUUUAGAGTT against Tlm | 0.431
GAAAUCAUCCUGCCCAAAGTT against Vax1 | 0.607
GGUCAUACACUUCUGCACATT against C330006K01Rik | 1.27
GGUUGCUUGGAAUUAAAAGTT against Klhl1 | 1.01 (active)
GGCAUUCGAAGGGACAGAUTT against Arg2 | -0.343
GGUCGACUUAAGAUAAUAATT against Itgb6 | 1.94 (active)
GGUAUGAGUGAAGAAAAGATT against Ifi205 | -0.37
GCUUCACAAGCAGUGUACUTT against Slc37a1 | 1.96 (active)
GGUGGUCUAAGUCCUGACATT against Hmx1 | -0.564
CCAAGUAUUUCACAAACCGTT against Slc29a1 | 1.5
GGAUGGUGACAUGAAAAUCTT against Ifng | -0.37
CCAGAUUGGUGAUGGUAGUTT against LOC432637 | 0.502
GGUGAUCCUCAUCAUCAGUTT against 2400010G15Rik | 2.76 (active)

Sequence | z-score
GGCGCAUGUUUCCAGCAAUTT against Tbx18 | 1.87
GGCACAGAAAUUAUGUUCUTT against 1810012H11Rik | -0.685
GGUCCCAGUGUCAUGUCUUTT against Cdipt | 0.00151
GCUGUAUUGAAGGUCCCUUTT against Olfr744 | -2.34
GGUCGGAAGAAUCUAAAGGTT against Dmp1 | 0.0661
GGUAUCAAGUGCAGAAUGUTT against Slc37a1 | 1.99 (active)
GGAGUAAUCAUGCUGGAGCTT against 9930104L06Rik | 0.406
CCAAGUUUUUAUGCAGAUATT against Pip5k1a | -1.31
GGAACCAAUAAAUCUGUGCTT against Rfxank | 0.27
CGAAAAUCAAGGGAGCUCATT against Rnf19 | -0.128
GGAGGUCCAGCUGUUCAUGTT against Kcnn4 | 2.89
GCGAUUAAUGGCAUAGUUUTT against Sara1 | -1.04
GGCUAAUGUGCUCUCUCAUTT against Olfr644 | 1.28
GCUUCUAAUUGGAGAUUGCTT against Ngfrap1 | 1.44
GGCAUUGUAGAGAUGACUCTT against 4732479N06Rik | 1.16
GGUUCCAACAAUUGUAAAGTT against Chl1 | 2.35 (active)
AUUCUGAACACUCCUCGGATT against C630041L24Rik | -0.69
GGAGAGUACUAAAUUUAAGTT against 4833418A01Rik | 0.0243
GCCCUAGAACUUUUGAAUUTT against Dhx15 | -1.01
GGAAAUAAGACUCAGGUCATT against Gtf2a1 | -1.44
GGAUGAAGAGAAAAAUUGATT against Slc20a1 | 2.96 (active)
